Source: PubChem BioAssay (EPA / NIEHS)
Activity calls are given as the source filed them. How the source made its calls: active means hit-call score of the fitted dose curve at least 0.9, where 1 is the maximum; inactive means score below 0.9.

What was measured:
Details in all cases: mRNA level, 48 h; actives raise or lower the signal
[1] = read-out: Insulin-like growth factor-binding protein 1 (IGFBP1), IGFBP1 (gene 3484); test: LTEA_HepaRG_IGFBP1: Life Technologies and Expression Analysis (LTEA) Assay for Insulin-like growth factor-binding protein 1 (IGFBP1) using HepaRG (AID 2283508)
Procedure, shortened: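 Thawed HepaRG cells are plated for 48 h, switched to serum-free induction medium, then dosed in duplicate for another 48 h (100 uM top, half-log steps). Lysates in RLT go to qRT-PCR, and gain or loss of signal is fitted relative to vehicle.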

[2] = read-out: Interleukin 6 (IL6), IL6 (gene 3569); test: LTEA_HepaRG_IL6: Life Technologies and Expression Analysis (LTEA) Assay for Interleukin 6 (IL6) using HepaRG (AID 2283509)
Procedure, shortened: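 HepaRG cells exposed in duplicate for 48 h to eight half-log concentrations, top 100 uM, in 0.5% DMSO serum-free induction medium. mRNA measured by qRT-PCR, normalized to ACTB, GAPDH and POLR2A. Bidirectional fit versus DMSO.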

[3] = read-out: Potassium channel subfamily K member 1 (KCNK1), KCNK1 (gene 3775); test: LTEA_HepaRG_KCNK1: Life Technologies and Expression Analysis (LTEA) Assay for Potassium channel subfamily K member 1 (KCNK1) using HepaRG (AID 2283511)
Procedure, shortened: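 Differentiated HepaRG cells, 48 h exposure in serum-free induction medium with 0.5% DMSO; 8 concentrations, half-log from 100 uM, duplicate. KCNK1 mRNA by qRT-PCR, normalized to ACTB, GAPDH, POLR2A; bidirectional fit vs DMSO.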

[4] = read-out: Keratin 19 (KRT19), KRT19 (gene 3880); test: LTEA_HepaRG_KRT19: Life Technologies and Expression Analysis (LTEA) Assay for Keratin 19 (KRT19) using HepaRG (AID 2283512)
Procedure, shortened: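 KRT19 transcript levels, measured by Fluidigm qRT-PCR against three housekeeping genes, are fitted for gain or loss of signal relative to DMSO. Human HepaRG cells receive test chemicals (top 100 uM, half-log steps, 0.5% DMSO) for 48 hours.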

[5] = read-out: JUN Transcription Factor, JUN (gene 3725); test: LTEA_HepaRG_JUN: Life Technologies and Expression Analysis (LTEA) Assay for JUN Transcription Factor using HepaRG (AID 2283513)
Procedure, shortened: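 Differentiated HepaRG cells were exposed to chemicals for 48 h in serum-free induction medium, 8 concentrations from 100 uM in half-log steps, 0.5% DMSO vehicle, in duplicate. JUN mRNA was quantified by TaqMan qRT-PCR, normalized to ACTB, GAPDH, POLR2A.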

[6] = read-out: Lipase C (LIPC), LIPC (gene 3990); test: LTEA_HepaRG_LIPC: Life Technologies and Expression Analysis (LTEA) Assay for Lipase C (LIPC) using HepaRG (AID 2283514)
Procedure, shortened: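 HepaRG cells, 48 h after plating, treated in duplicate for 48 h in serum-free induction medium over 8 half-log concentrations from 100 uM, 0.5% DMSO. LIPC mRNA by TaqMan qRT-PCR normalized to ACTB/GAPDH/POLR2A; bidirectional fit versus DMSO.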

[7] = read-out: Lipoprotein lipase (LPL), LPL (gene 4023); test: LTEA_HepaRG_LPL: Life Technologies and Expression Analysis (LTEA) Assay for Lipoprotein lipase (LPL) using HepaRG (AID 2283515)
Procedure, shortened: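 Differentiated HepaRG cells, plated 48 h, then exposed 48 h in serum-free induction medium to 8 concentrations (top 100 uM, half-log steps) in 0.5% DMSO, duplicate. LPL mRNA measured by qRT-PCR, normalized to ACTB, GAPDH and POLR2A.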

[8] = read-out: MicroRNA 122 (MIR122), gene 406906; test: LTEA_HepaRG_MIR122: Life Technologies and Expression Analysis (LTEA) Assay for MicroRNA 122 (MIR122) using HepaRG (AID 2283516); further: the transcript read is the microRNA miR-122
Procedure, shortened: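 Differentiated human HepaRG cells were exposed 48 h in serum-free induction medium to eight half-log concentrations (top 100 uM, 0.5% DMSO). Transcript level was measured by TaqMan qRT-PCR, normalized to ACTB, GAPDH and POLR2A, and fitted bidirectionally versus DMSO.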

[9] = read-out: matrix metalloproteinase-10 (MMP10), MMP10 (gene 4319); test: LTEA_HepaRG_MMP10: Life Technologies and Expression Analysis (LTEA) Assay for matrix metalloproteinase-10 (MMP10) using HepaRG (AID 2283517)
Procedure, shortened: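 Differentiated HepaRG cells in serum-free induction medium exposed 48 h in duplicate to 8-point half-log series up to 100 uM in 0.5% DMSO. mRNA quantified by qRT-PCR, normalised to ACTB, GAPDH, POLR2A; bidirectional fit versus DMSO.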

MYC, MYC (gene 4609) = test: LTEA_HepaRG_MYC: Life Technologies and Expression Analysis (LTEA) Assay for MYC using HepaRG (AID 2283518)
Procedure, shortened: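 HepaRG, ~100,000 cells/well, collagen I; 48 h plating; serum-free induction medium; 48 h dosing, duplicate, 100 uM top, half-log, 0.5% DMSO; total RNA → qRT-PCR MYC; gain/loss fit vs DMSO.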

[10] = read-out: matrix metalloproteinase-3 (MMP3), MMP3 (gene 4314); test: LTEA_HepaRG_MMP3: Life Technologies and Expression Analysis (LTEA) Assay for matrix metalloproteinase-3 (MMP3) using HepaRG (AID 2283519)
Procedure, shortened: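 HepaRG cells (~100,000/well) in serum-free induction medium were dosed in duplicate for 48 h with an 8-point half-log series from 100 uM, 0.5% DMSO. MMP3 mRNA was quantified by Fluidigm TaqMan qRT-PCR, normalized to three housekeeping genes.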

[11] = read-out: Paternally Expressed 10 (PEG10), PEG10 (gene 23089); test: LTEA_HepaRG_PEG10: Life Technologies and Expression Analysis (LTEA) Assay for Paternally Expressed 10 (PEG10) using HepaRG (AID 2283520)
Procedure, shortened: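 Differentiated HepaRG cells, plated 48 h then switched to serum-free induction medium, were exposed in duplicate for 48 h to eight half-log concentrations topping at 100 uM in 0.5% DMSO. PEG10 mRNA was quantified by TaqMan qRT-PCR, normalised to ACTB, GAPDH and POLR2A.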

[12] = read-out: Nuclear factor NF-kappa-B p105 subunit (Homo sapiens) (UniProt P19838); test: LTEA_HepaRG_NFKB1: Life Technologies and Expression Analysis (LTEA) Assay for Nuclear Factor Kappa B Subunit 1 (NFKB1) using HepaRG (AID 2283521)
Procedure, shortened: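 Differentiated human HepaRG cells in serum-free induction medium with 0.5% DMSO were exposed for 48 h to eight half-log concentrations, top 100 uM, in duplicate. NFKB1 mRNA measured by Fluidigm TaqMan qRT-PCR, normalised to ACTB, GAPDH and POLR2A; bidirectional fit versus DMSO.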

[13] = read-out: Protein phosphatase 2A (PPP2R4), PTPA (gene 5524); test: LTEA_HepaRG_PPP2R4: Life Technologies and Expression Analysis (LTEA) Assay for Protein phosphatase 2A (PPP2R4) using HepaRG (AID 2283522)
Procedure, shortened: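 Differentiated HepaRG cells in serum-free induction medium were exposed in duplicate for 48 h to eight concentrations, top 100 uM with half-log dilutions, in 0.5% DMSO. PPP2R4 mRNA was quantified by TaqMan qRT-PCR, normalized to ACTB, GAPDH and POLR2A.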

[14] = read-out: Phosphatase and tensin (PTEN), PTEN (gene 5728); test: LTEA_HepaRG_PTEN: Life Technologies and Expression Analysis (LTEA) Assay for Phosphatase and tensin (PTEN) using HepaRG (AID 2283523)
Procedure, shortened: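 HepaRG cells, 48 h after plating, exposed in duplicate for 48 h in serum-free induction medium to 8 half-log concentrations up to 100 uM (0.5% DMSO). PTEN mRNA by qRT-PCR, normalized to ACTB, GAPDH, POLR2A; bidirectional fit versus DMSO.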

[15] = read-out: solute carrier (SLC22A1), SLC22A1 (gene 6580); test: LTEA_HepaRG_SLC22A1: Life Technologies and Expression Analysis (LTEA) Assay for solute carrier (SLC22A1) using HepaRG (AID 2283524)
Procedure, shortened: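 Differentiated human HepaRG cells in serum-free induction medium, exposed 48 h in duplicate to 8-point half-log series from 100 µM top in 0.5% DMSO. SLC22A1 mRNA by TaqMan qRT-PCR normalized to ACTB, GAPDH, POLR2A; bidirectional fit versus DMSO.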

[16] = read-out: Pyruvate Dehydrogenase Kinase 4 (PDK4), PDK4 (gene 5166); test: LTEA_HepaRG_PDK4: Life Technologies and Expression Analysis (LTEA) Assay for Pyruvate Dehydrogenase Kinase 4 (PDK4) using HepaRG (AID 2283525)
Procedure, shortened: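 HepaRG cells plated 48 h, then switched to serum-free induction medium and exposed in duplicate for 48 h to 8 half-log concentrations from 100 uM in 0.5% DMSO. PDK4 mRNA measured by qRT-PCR, normalized to ACTB, GAPDH and POLR2A; bidirectional fit versus DMSO.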

[17] = read-out: NAD(P)H dehydrogenase [quinone] 1 (NQO1), NQO1 (gene 1728); test: LTEA_HepaRG_NQO1: Life Technologies and Expression Analysis (LTEA) Assay for NAD(P)H dehydrogenase [quinone] 1 (NQO1) using HepaRG (AID 2283526)
Procedure, shortened: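 Differentiated HepaRG cells, plated 48 h and then switched to serum-free induction medium, were exposed in duplicate for 48 h to 8-point half-log concentrations up to 100 uM in 0.5% DMSO. mRNA measured by qRT-PCR, normalized to ACTB, GAPDH, POLR2A; bidirectional fit versus DMSO.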

[18] = read-out: Nuclear factor erythroid 2-related factor 2 (Homo sapiens) (UniProt Q16236); test: LTEA_HepaRG_NFE2L2: Life Technologies and Expression Analysis (LTEA) Assay for Nuclear factor erythroid 2-related factor 2 (NFE2L2) Transcription Factor using HepaRG (AID 2283527)
Procedure, shortened: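 Differentiated human HepaRG cells, serum-free induction medium, exposed 48 h in duplicate to eight half-log concentrations up to 100 uM in 0.5% DMSO. NFE2L2 mRNA by Fluidigm TaqMan qRT-PCR, normalised to ACTB, GAPDH, POLR2A; bidirectional change versus DMSO.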

[19] = read-out: Interleukin 6 Receptor (IL6R), IL6R (gene 3570); test: LTEA_HepaRG_IL6R: Life Technologies and Expression Analysis (LTEA) Assay for Interleukin 6 Receptor (IL6R) using HepaRG (AID 2283510);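 further: TaqMan qRT-PCR signal normalized to ACTB GAPDH and POLR2A housekeeping genes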
Procedure, shortened: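 Differentiated human HepaRG cells, plated 48 h then switched to serum-free induction medium, were dosed in duplicate for 48 h at eight half-log concentrations up to 100 uM in 0.5% DMSO. IL6R mRNA quantified by qRT-PCR, normalized to ACTB/GAPDH/POLR2A; bidirectional fit versus DMSO.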

Measured: AC50

Sequence of Nuclear factor NF-kappa-B p105 subunit (Homo sapiens) (P19838 whole entry, looked up): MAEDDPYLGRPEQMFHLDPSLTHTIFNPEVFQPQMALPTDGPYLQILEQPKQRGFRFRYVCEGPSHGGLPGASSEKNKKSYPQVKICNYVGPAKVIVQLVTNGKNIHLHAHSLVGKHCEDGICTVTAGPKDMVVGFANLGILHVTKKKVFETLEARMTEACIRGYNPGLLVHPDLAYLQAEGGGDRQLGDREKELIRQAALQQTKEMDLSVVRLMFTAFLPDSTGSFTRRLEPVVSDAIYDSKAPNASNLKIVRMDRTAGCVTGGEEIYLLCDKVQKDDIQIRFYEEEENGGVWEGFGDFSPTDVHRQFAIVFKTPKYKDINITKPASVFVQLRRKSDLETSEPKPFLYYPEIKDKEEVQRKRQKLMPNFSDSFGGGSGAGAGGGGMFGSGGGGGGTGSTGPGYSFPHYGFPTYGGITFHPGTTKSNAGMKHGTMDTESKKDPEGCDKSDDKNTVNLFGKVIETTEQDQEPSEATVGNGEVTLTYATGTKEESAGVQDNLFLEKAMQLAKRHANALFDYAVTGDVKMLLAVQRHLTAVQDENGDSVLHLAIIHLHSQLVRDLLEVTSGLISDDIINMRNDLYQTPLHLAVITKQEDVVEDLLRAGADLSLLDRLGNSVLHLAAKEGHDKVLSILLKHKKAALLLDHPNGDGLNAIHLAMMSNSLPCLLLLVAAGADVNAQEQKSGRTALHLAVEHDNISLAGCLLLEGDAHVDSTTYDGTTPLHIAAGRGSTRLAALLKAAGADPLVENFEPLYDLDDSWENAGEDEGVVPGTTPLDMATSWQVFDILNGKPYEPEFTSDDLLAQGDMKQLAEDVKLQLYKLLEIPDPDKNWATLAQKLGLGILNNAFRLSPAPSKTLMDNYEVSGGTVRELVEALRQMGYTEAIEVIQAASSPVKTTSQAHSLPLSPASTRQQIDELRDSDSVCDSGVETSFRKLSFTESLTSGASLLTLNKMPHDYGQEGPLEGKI
Sequence of Nuclear factor erythroid 2-related factor 2 (Homo sapiens) (Q16236 whole entry, looked up): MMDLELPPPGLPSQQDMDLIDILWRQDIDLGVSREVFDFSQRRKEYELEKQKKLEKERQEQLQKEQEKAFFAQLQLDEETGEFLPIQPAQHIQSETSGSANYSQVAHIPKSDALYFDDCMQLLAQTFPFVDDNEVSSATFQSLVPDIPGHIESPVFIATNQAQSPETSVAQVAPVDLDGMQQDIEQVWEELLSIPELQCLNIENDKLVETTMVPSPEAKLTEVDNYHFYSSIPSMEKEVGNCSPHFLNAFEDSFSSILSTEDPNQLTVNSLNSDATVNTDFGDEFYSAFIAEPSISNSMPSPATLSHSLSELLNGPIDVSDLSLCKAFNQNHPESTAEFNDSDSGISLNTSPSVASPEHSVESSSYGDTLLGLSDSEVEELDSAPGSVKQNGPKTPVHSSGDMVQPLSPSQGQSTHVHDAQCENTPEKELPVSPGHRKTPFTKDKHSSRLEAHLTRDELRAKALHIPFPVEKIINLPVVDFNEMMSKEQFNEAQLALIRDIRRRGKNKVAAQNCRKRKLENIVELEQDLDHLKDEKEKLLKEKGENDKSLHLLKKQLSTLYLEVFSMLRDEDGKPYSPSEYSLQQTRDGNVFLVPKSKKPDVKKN

Cc1oc(-c2ccccc2)nc1CCOc1cccc2c1ccn2CCC(=O)O
active: [1] 93.1 µM | [2] 82 µM | [4] 88.5 µM | [6] 79.2 µM | [7] 0.0309 µM | [8] 90.1 µM | [9] 82.1 µM | MYC, MYC (gene 4609) 81.9 µM | [15] 79.6 µM | [16] 1.1 µM | [18] 74.8 µM
inactive: [3] | [5] | [10] | [11] | [12] | [13] | [14] | [17]

O=c1[nH]cc(F)c(=O)[nH]1
active: [6] 80.6 µM | [7] 34.5 µM | [13] 51 µM | [15] 51 µM | [16] 76 µM
not listed: [12] | [19]
inactive: all other assays above

CC1(C)CC(N=C=O)CC(C)(CN=C=O)C1 (stereo not given)
not listed: [19]
inactive: all other assays above

COc1cc(-c2nc(NC(=O)c3cc4cc(C)cc(C)c4n3CC(=O)O)sc2CCC2CCCCC2)c(OC)cc1Cl
active: [2] 4.98 µM | [19] 26.5 µM | [4] 11.4 µM | [5] 10.7 µM | [6] 6.41 µM | [7] 10.5 µM | [8] 6.1 µM | [9] 3.51 µM | MYC, MYC (gene 4609) 19.8 µM | [11] 11.9 µM | [12] 19.4 µM | [13] 8.71 µM | [14] 16.8 µM | [15] 7.07 µM | [16] 24.4 µM | [17] 3.35 µM
inactive: [3] | [10] | [18]
